15-hLO-2 inh – 15-hLO-2 (ALOX15B) enzyme inhibition | O15296 | purified 15hLO-2, xylenol orange hydroperoxide absorbance | Potency, µM (doses to about 57.1 µM), hits mostly inhibitors | 0.56% of 110,000 active; also: nearly all actives have a fitted effect of over 60% in size
Target sequence (O15296 whole entry, looked up): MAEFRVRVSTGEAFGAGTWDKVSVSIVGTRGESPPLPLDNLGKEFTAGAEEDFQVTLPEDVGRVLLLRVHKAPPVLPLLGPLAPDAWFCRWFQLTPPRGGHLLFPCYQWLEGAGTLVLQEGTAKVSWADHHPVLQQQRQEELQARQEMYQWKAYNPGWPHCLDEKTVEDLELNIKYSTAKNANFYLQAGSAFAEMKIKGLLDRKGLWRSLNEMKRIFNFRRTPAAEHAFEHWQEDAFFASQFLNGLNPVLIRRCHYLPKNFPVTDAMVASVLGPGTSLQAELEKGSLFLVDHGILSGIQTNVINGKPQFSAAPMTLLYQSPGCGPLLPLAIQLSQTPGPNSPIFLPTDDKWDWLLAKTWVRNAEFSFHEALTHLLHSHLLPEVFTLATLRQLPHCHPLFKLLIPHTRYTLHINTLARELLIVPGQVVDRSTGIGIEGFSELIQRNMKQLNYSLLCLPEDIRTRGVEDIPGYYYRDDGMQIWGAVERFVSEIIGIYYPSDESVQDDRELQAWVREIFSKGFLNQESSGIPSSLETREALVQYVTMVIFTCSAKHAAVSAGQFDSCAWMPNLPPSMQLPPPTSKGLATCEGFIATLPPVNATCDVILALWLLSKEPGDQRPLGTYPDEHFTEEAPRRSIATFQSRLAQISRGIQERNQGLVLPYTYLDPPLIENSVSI
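Enzyme 50 nM, AA 45 uM, 25 mM Hepes pH 7.5 + 0.01% Triton X-100; cpd preinc 15 min RT, rxn 90 min RT; stop/detect with 200 uM XO + 300 uM Fe(II) in 50 mM H2SO4, 30 min; A573/A405.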
ALOX15 inhib – inhibitors of human 15-lipoxygenase (ALOX15). P16050. AID 887. 1.4% of 74,000 active. Potency, µM (doses to about 57.1 µM), most hits filed as inhibitors. purified 15hLO-1, xylenol orange hydroperoxide absorbance; also: nearly all actives have a fitted effect of over 55% in size
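Purified human 15hLO-1 (40 nM) in 25 mM Hepes pH 7.5, 0.01% Triton X-100, preincubated 15 min RT with compound, then 50 uM arachidonic acid for 6 min. Hydroperoxide read by ferrous/xylenol orange, 30 min; 573/405 nm absorbance ratio gave progress.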
Each line names hits and unclear results; the compound was inactive in the other large screens. This is one part of a sample in which hits are shown more often than they occur. Calls follow the shape of the dose curve; as a rule, active = well fitted inhibition curve with a large enough effect; inconclusive = small, poorly fitted or top-dose-only effect; inactive = no such curve, though single readings can be large or run the other way.

Cc1ccc(-c2cc(C(=O)N3CCN(c4ccc(F)cc4)CC3)c3ccccc3n2)o1	15-hLO-2 inh 12.6µM (no result: ALOX15 inhib)
O=C(O)/C=C\c1c2ccc(=O)c(O)c-2oc2c(O)c(O)ccc12	15-hLO-2 inh inconclusive, ALOX15 inhib 1.58µM
N#C/C(=C\c1ccc[nH]1)Sc1nc2ccccc2s1	ALOX15 inhib 16µM
CNCC[C@H](Oc1ccccc1OC)c1ccccc1	none
Cn1c(NC(=O)c2ccccc2C(F)(F)F)cc(=O)n(C)c1=O	none
CCN(CC)c1ncc(C)c(=O)[nH]1	none (no result: ALOX15 inhib)
COc1ccc(-c2nc3cnc(N4CCOCC4)nc3n(-c3ccc(OC)cc3)c2=O)cc1	15-hLO-2 inh inconclusive, ALOX15 inhib 16µM
OCCNCCO	none
COC(=O)COc1ccc(S(=O)(=O)NCCC2=CCCCC2)cc1	none
O=C(c1ccc2ccccc2c1)N1CCN(c2ccc(O)cc2)CC1	15-hLO-2 inh inconclusive, ALOX15 inhib 3.2µM
CC1=C(C(=O)OCc2ccccc2)C(c2ccc(Cl)cc2)NC(=O)N1CCCCCC(=O)O (configuration not stated)	none (no result: ALOX15 inhib)
O=C(NC(=S)Nc1ccccc1O)c1ccc(-c2ccc(Cl)cc2)o1	none (no result: ALOX15 inhib)
COc1cc(C)cc2c(-c3c(O)cc(O)c4c3C[C@H](C)N[C@@H]4C)cc(-c3cc(-c4c(O)cc(O)c5c4C[C@H](C)N[C@@H]5C)c4cc(C)cc(OC)c4c3O)c(O)c12	none
COc1ccc(C(=O)N2CCC[C@@]3(CCN(Cc4ccncc4)C3)C2)cc1	none
CC[C@H](C)C(=O)O[C@@H]1C[C@H](C)C=C2C=C[C@H](C)[C@@H](CC[C@H]3C[C@@H](O)CC(=O)O3)[C@H]21	none
O=C(Nc1nnc(SCc2ccc(Cl)cc2)s1)C1CCCO1 (configuration not stated)	none (no result: ALOX15 inhib)
Oc1ccc(-c2csc(-c3ccccc3)n2)cc1O	15-hLO-2 inh 3.98µM (no result: ALOX15 inhib)
CCNc1ncc2nc(C)c(=O)n(CCc3ccccc3)c2n1	none
CCOC(=O)C(CCc1ccccc1)NC(C)C(=O)N1C(C(=O)O)CC2CCCC21 (configuration not stated)	ALOX15 inhib 3.16µM
COc1ccccc1NC(=O)N(Cc1ccco1)Cc1cc2cc(C)cc(C)c2[nH]c1=O	ALOX15 inhib 10µM
CC(=O)C1CCC2C3CC=C4CC(O)CC[C@@]4(C)C3CC[C@]12C (some centres not stated)	none
CN(C)Cc1cc(O)c(O)c(CN(C)C)c1	ALOX15 inhib inconclusive
COc1ccc(-c2oc3ccccc3c(=O)c2O)cc1	15-hLO-2 inh inconclusive
Nc1nc(SCc2ccccc2[N+](=O)[O-])c2[nH]cnc2n1	none
O=C(NCCCO)Nc1ccc2nc(-c3ccco3)c(-c3ccco3)nc2c1	none (no result: ALOX15 inhib)
CC(=O)C1=C(C)NC(SCC(=O)c2ccc(-c3ccccc3)cc2)=C(C#N)C1c1cccnc1 (configuration not stated)	none (no result: ALOX15 inhib)
COc1cc(-c2oc3cc(O)ccc3c(=O)c2O)ccc1O	ALOX15 inhib 13µM
O=C(c1ccc2nc(-c3ccco3)c(-c3ccco3)nc2c1)N1CCN(c2ccccc2)CC1	ALOX15 inhib 3.2µM
CN(C)c1ccc2nc3c(C(=O)O)cc(=O)c(O)c-3oc2c1	none
CCOC(=O)C1=C(C)NC(SCC(=O)O)=C(C#N)C1c1ccco1 (configuration not stated)	none (no result: ALOX15 inhib)
O=C1C2C3CCCC3=C3CCCC3C2C(=O)N1c1cccc(Cl)c1 (configuration not stated)	ALOX15 inhib 10µM
CC(=O)C1=C(C)NC(SCSc2ccccc2)=C(C#N)C1c1cccnc1 (configuration not stated)	ALOX15 inhib 0.32µM
O=c1c2cc(N3CCOCC3)ccc2[nH]c(=S)n1Cc1ccc(Cl)cc1	none (no result: ALOX15 inhib)
CN1CCCN([C@@H](c2ccccc2)c2ccc(Cl)cc2)CC1	none
Cn1c(SCC(=O)N2CCOCC2)nc2sc3c(c2c1=O)CCCC3	none
FC(F)(F)c1cc(-c2ccco2)nc(NCc2ccccc2)n1	none (no result: ALOX15 inhib)
CSCSC1=C(C#N)C(c2ccccc2Cl)C(C(C)=O)=C(C)N1 (configuration not stated)	ALOX15 inhib 25µM
Fc1ccc(CNc2nc(-c3ccco3)cc(C(F)(F)F)n2)cc1	ALOX15 inhib 25.1µM
C=C1C[C@@]23C[C@@]1(O)CC[C@@H]2[C@]12C=C[C@@H](O)[C@](C)(C(=O)O1)[C@@H]2[C@@H]3C(=O)O	none
CN(C)c1ccc(C2(c3ccc(N(C)C)cc3)OC(=O)c3cc(N(C)C)ccc32)cc1	none
CN(C)CCCNC(=O)c1ccc(Cc2nc3ccccc3[nH]2)cc1	none (no result: 15-hLO-2 inh)
O=C(O)[C@@H]1[C@@H](C(=O)NCc2cccnc2)[C@@H]2C=C[C@@H]1O2	none
CC(C)C1=C[C@@]23CC[C@@H]4[C@](C)(CCC[C@@]4(C)C(=O)O)[C@@H]2C[C@@H]1[C@@H](C(=O)O)[C@@H]3C(=O)O	none
O=C(NC(=S)Nc1ccccc1N1CCCCC1)c1ccc(-c2cccc([N+](=O)[O-])c2)o1	15-hLO-2 inh 25µM (no result: ALOX15 inhib)
FC(F)(F)c1ccccc1-c1nc(NCCN2CCOCC2)c2ccccc2n1	none
O=C(NC(=S)Nc1ccc(N2CCCCC2)cc1)c1cccs1	15-hLO-2 inh 20µM (no result: ALOX15 inhib)
O=C(c1cc(-c2ccco2)on1)N1CCN(c2ccccc2)CC1	none
COc1ccccc1NC(=O)N(Cc1ccco1)Cc1cc2ccc(C)c(C)c2[nH]c1=O	none
CC(C)Sc1oc(-c2ccco2)nc1S(=O)(=O)c1ccc(F)cc1	ALOX15 inhib 25.1µM (no result: 15-hLO-2 inh)
CCCC(=O)NC(=S)Nc1ccc(NC(=O)c2cccs2)cc1	none (no result: ALOX15 inhib)
O=C1OC(O)C(C(Cl)Cl)=C1Cl (configuration not stated)	none
CN(C)c1ccc(-c2nc(-n3ccnc3)c3ccccc3n2)cc1	none
COc1cccc(CNc2ccc3nc(-c4ccc(N)cc4)c(OC)n3n2)c1	none
CC(=O)OCC(=O)[C@@]12OC(C)(C)OC1CC1C3CC(F)C4=CC(=O)C=C[C@@]4(C)[C@@]3(F)C(O)C[C@]12C (some centres not stated)	none
Nc1nc2sc3c(c2cc1C(=O)N1CCOCC1)CCCC3	ALOX15 inhib 3.16µM
Cn1c(=O)n(C)c2cc(S(=O)(=O)N3CCOCC3)ccc21	none
COC(=O)COc1ccc(S(=O)(=O)NCCC2=CCCCC2)cc1C	ALOX15 inhib 6.31µM
CCCC1(C(=O)OC)C=C2C(=C(c3ccccc3)C(=O)C2C)CN1 (configuration not stated)	none (no result: ALOX15 inhib)
CS(=O)(=O)N1CCC2(CC1)CN(C(=O)Nc1ccccc1)C2	ALOX15 inhib 0.501µM
Cc1c(O)ccc2c1OCO2	none (no result: 15-hLO-2 inh)
C=CC(=O)OCCOCCOC(=O)C=C	none
COc1ccc(-c2coc3cc(O)ccc3c2=O)c(OC)c1O	none
CC1CCC2CC1C2(C)C (configuration not stated)	none
O=C(O)/C=C/c1ccc(/C=C/C(=O)O)cc1	none
COc1ccc(C2Nc3ccccc3C(=O)N2Cc2ccco2)cc1COc1ccc(NC(C)=O)cc1 (configuration not stated)	ALOX15 inhib 15.8µM
O=C1C2C3CCCC3=C3CCCC3C2C(=O)N1c1ccc(Cl)cc1 (configuration not stated)	ALOX15 inhib inconclusive
COC(=O)c1ccc(C)cc1	none
N=C(N)c1ccc(/C=C\c2ccc(C(=N)N)cc2)cc1	none
CC(=O)c1cccc(NC(=O)Nc2cc3sccc3n2C)c1	ALOX15 inhib 16µM
C=C(C)CC1Nc2ccccc2NC1CC(=C)C (configuration not stated)	15-hLO-2 inh 25.1µM, ALOX15 inhib 20µM
O=c1c(-c2ccccc2)nc2cnc(N3CCNCC3)nc2n1C1CC1	none
C=C(C)CN1C(=O)c2ccccc2C1=O	none (no result: ALOX15 inhib)
